Shown are actives, neighbours in structure and some others; about 2.1% of the full set was active somewhere.
NR2F2 inh = NR2F2 (human) inhibition, primary screen. P24468. HEK293T NGFI-A luciferase reporter, luminescence. inhibition, % at 8.6 µM. hit rate 0.7% among 370,000. AID 686940;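 active = inhibition above a per-plate cutoff, mean inhibition of test wells between control levels plus 3 SD, cut at about 38% in these data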;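 note: cells cotransfected with COUP-TFII expression vector driving the NGFI-A reporter; 0% = median of COUP-TF2 test wells and 100% = reporter-only cells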
Target sequence (P24468 whole entry, looked up): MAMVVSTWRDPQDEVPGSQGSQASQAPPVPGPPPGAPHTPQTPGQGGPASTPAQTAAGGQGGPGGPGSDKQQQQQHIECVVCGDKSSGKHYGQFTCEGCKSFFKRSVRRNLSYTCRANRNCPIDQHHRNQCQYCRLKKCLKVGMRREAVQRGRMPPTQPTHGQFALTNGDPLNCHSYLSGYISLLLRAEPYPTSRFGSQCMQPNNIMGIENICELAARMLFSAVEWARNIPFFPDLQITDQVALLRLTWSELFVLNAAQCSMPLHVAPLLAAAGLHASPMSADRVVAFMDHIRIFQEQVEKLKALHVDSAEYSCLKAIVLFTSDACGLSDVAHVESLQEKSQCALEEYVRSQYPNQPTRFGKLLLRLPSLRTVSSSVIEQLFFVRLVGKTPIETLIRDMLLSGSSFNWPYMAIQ
HIV Env fusion = HIV envelope-mediated fusion inhibition. HeLa-JRFL Env/CEM21 cell fusion, luciferase. inhibition, % at 12.3 µM. hit rate 1.1% among 360,000. AID 651610;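 active = mean replicate inhibition score of at least 50 and every replicate individually at or above 50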;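 note: 0% = plate neutral controls and 100% = maraviroc near 300 nM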
aDG glyco act = increases alpha dystroglycan glycosylation; Pro5-aDG cells, alpha-DG glycosylation AlphaScreen (IIH6); 0% Pro5, 100% B10-LARGE cell signal; activation, % at 10 µM; AID 624168; hit rate 0.22% among 360,000;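 active = activation of at least 8% versus controls, or a plate z-score of at least 8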;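 note: Pro5 are CHO cells carrying HIG-tagged alpha-DG that lacks glycosylation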
Gli-Sufu block = Gli-Sufu pathway antagonism; Sufu-KO-LIGHT fibroblasts, Gli luciferase reporter luminescence; inhibition, % at 5 µM; hit rate 0.74% among 340,000; AID 588413;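 active = inhibition above about 55%, limit read from the data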;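 note: 0% = DMSO-treated cells and 100% = wells with medium but no cells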
GalR3 antag = human GalR3 antagonism. hit rate 0.44% among 360,000. inhibition, % at 3 µM. O60755. HEK293 GalR3-CNG cAMP membrane potential fluorescence; galR3 body fused to GalR1 C-terminus;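 active = inhibition above the screen-wide average plus 3 SD, cut at about 13% in these data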;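 note: forskolin and galanin both at EC90 stimulate the cells; cAMP rise reported by CNG channel membrane potential dye signal; 0% = forskolin plus galanin with DMSO and 100% = forskolin alone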
Target sequence (O60755 1-299 limits assumed): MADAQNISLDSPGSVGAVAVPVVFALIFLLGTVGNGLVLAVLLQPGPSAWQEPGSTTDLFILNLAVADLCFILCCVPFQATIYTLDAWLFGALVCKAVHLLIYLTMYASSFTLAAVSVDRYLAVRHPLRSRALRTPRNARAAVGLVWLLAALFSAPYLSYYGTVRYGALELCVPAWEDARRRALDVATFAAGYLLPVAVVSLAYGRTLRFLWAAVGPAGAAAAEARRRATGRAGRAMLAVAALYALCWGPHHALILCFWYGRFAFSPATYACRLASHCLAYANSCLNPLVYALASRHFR
Active calls of the source: *; ? = inconclusive; / = no result given; [ ] = remark or other dose.

SMILES | NR2F2 inh | HIV Env fusion | aDG glyco act | Gli-Sufu block | GalR3 antag
CO[C@H]1CN(C)C(=O)c2cc(NS(=O)(=O)c3cn(C)cn3)ccc2OC[C@H](C)N(C)C[C@@H]1C | / | 7[16.7 µM] | / | / | /
C=CC[n+]1c(-c2ccc(OC)c(OC)c2)csc1NNC(=O)Nc1ccccc1 | 16 | 74* | 1 | 47 | -2
COc1ccc(NC(=O)N(C)C[C@H]2OCCCC[C@@H](C)Oc3ccc(NS(=O)(=O)c4c(C)noc4C)cc3C(=O)N([C@H](C)CO)C[C@H]2C)cc1 | / | -23[16.7 µM] | / | / | /
COc1ccc(CCN(Cc2cccs2)S(=O)(=O)c2ccc(-n3cnnn3)cc2)cc1OC | 23 | 86* | 0 | 9 | -3
COc1ccccc1CNc1nc(NCc2ccc3occc3c2)c2sccc2n1 | 30 | 58* | 0 | / | -5
COc1ccc(C(C)=O)cc1CC1(C)C(=O)Nc2ccc(-c3ccccc3OC)cc21 (stereo not given) | 12 | 70* | 0 | / | -9
ON=C1c2cc(OCCN3CCCCC3)ccc2-c2ccc(OCCN3CCCCC3)cc21 | / | / | 0 | 17 | /
CC(=O)N(C)C1=C(N2CCOCC2)C(=O)c2ccccc2C1=O | / | / | 5.5* | 23 | /
Cc1ccc(S(=O)(=O)N(C)C)cc1NC(=S)N1CCN(Cc2ccc3c(c2)OCO3)CC1 | 19 | ? | 2 | 55* | -3
CC(C)(C)CC(C)(C)NC(=S)Nc1ccc2nc(-c3ccccn3)c(-c3ccccn3)nc2c1 | 9 | 58* | 0 | 4 | -5
CC(C)NC(=O)Nc1ccc2c(c1)C(=O)N([C@H](C)CO)C[C@@H](C)[C@H](CN(C)C(=O)c1ccncc1)OCCCC[C@@H](C)O2 | / | -10[16.7 µM] | / | / | /
C[C@H]1CN([C@@H](C)CO)C(=O)c2c(c3ccccc3n2C)-c2ccccc2CO[C@H]1CN(C)C(=O)C1CC1 | / | 61*[16.7 µM] | / | / | /
Cc1ccc(S(=O)(=O)NC(C)(C)CSc2nnc(Nc3ccccc3)s2)cc1 | 20 | 58* | 2 | 9 | -3
COc1cccc(S(=O)(=O)N2C[C@H](O)COC[C@@H]3O[C@@H](CC(=O)Nc4ccccc4)CC[C@H]32)c1 | / | -11[16.7 µM] | / | / | /
CCCCn1c2c(c(=N)c3ccccc31)CCC2 | -8 | 1 | 0 | 32 | -4
C[C@H]1CN([C@@H](C)CO)C(=O)c2ccccc2-c2ccccc2CO[C@@H]1CN(C)C(=O)Nc1cccc(C(F)(F)F)c1 | / | 59*[16.7 µM] | / | / | /
CC(C)CC#Cc1ccc2c(c1)O[C@H](CN(C)Cc1ccc3c(c1)OCO3)[C@H](C)CN([C@@H](C)CO)S2(=O)=O | / | 28[16.7 µM] | / | / | /
O=C(C[C@H]1C[C@@H]2c3cc(NC(=O)Nc4ccc(F)cc4)ccc3O[C@@H]2[C@@H](CO)O1)NCC1CC1 | / | 95*[16.7 µM] | / | / | /
O=C(N[C@@H]1CC[C@H](CCNS(=O)(=O)c2ccc(F)cc2)O[C@H]1CO)C1CCCC1 | / | -24[16.7 µM] | / | / | /
CO[C@@H](C(=O)N(C)C[C@H]1OCc2ccccc2-c2c(n(C)c3ccccc23)C(=O)N([C@@H](C)CO)C[C@H]1C)c1ccccc1 | / | -48[16.7 µM] | / | / | /
CCOC(=O)[C@H]1[C@H]2COc3ccc(Br)cc3[C@@H]2N2C(=O)c3c(C)cc(C)cc3NC(=O)[C@@]12C | -2 | 67* | 0 | 17 | -9
C[C@@H]1CN([C@H](C)CO)C(=O)c2cccc(NC(=O)c3cnccn3)c2O[C@H]1CN(C)Cc1ccc(Oc2ccccc2)cc1 | / | 27[16.7 µM] | / | / | /
CN1CCN(C2=Cc3ccccc3Sc3cc(F)c(F)cc32)CC1 | 3 | -8 | 2 | 4 | -13
Cc1ccc(S(=O)(=O)N(C)C[C@@H]2OCCCC[C@@H](C)Oc3ccc(NS(=O)(=O)c4cn(C)cn4)cc3C(=O)N([C@H](C)CO)C[C@@H]2C)cc1 | / | -8[16.7 µM] | / | / | /
CCOc1ccc(OCCC(=O)OCC(=O)N2CCN(S(=O)(=O)c3ccc(C)cc3)CC2)cc1 | -11 | -9 | 0 | -9 | -1
SMILES | NR2F2 inh | HIV Env fusion | aDG glyco act | Gli-Sufu block | GalR3 antag
Cc1ccc(S(=O)(=O)N(C)C[C@H]2OCCCC[C@@H](C)Oc3ccc(NS(=O)(=O)c4cn(C)cn4)cc3C(=O)N([C@@H](C)CO)C[C@@H]2C)cc1 | / | -11[16.7 µM] | / | / | /
Cn1c(Cc2ccccc2)[n+](C)c2ccccc21 | 4 | 5 | 0 | 3 | -6
COc1ccc(NC(=S)c2ccc3ccccc3n2)cc1 | / | / | 0 | -25 | /
O=[N+]([O-])c1cc(C(F)(F)F)cc([N+](=O)[O-])c1N1CCN(S(=O)(=O)c2ccccc2)CC1 | -4 | -28 | 0 | 3 | 2
CC(c1ccco1)N(C(=O)C12CC3(C)CC(C)(CC(C)(C3)C1)C2)c1ccccn1 (stereo not given) | -1 | 76* | 0 | -2 | 1
COc1ccc(NC(=O)N(C)C[C@H]2Oc3c(NS(C)(=O)=O)cccc3C(=O)N([C@@H](C)CO)C[C@H]2C)cc1 | / | 6[16.7 µM] | / | / | /
C=CCNc1nc(-c2ccccn2)nnc1-c1ccccc1 | -45 | -126 | 2 | 48 | -6
COc1ccc(NC(=O)N(C)C[C@H]2OCCCC[C@H](C)Oc3ccc(N(C)C)cc3C(=O)N([C@@H](C)CO)C[C@@H]2C)cc1 | / | -1[16.7 µM] | / | / | /
O=C(CN1C(=O)c2ccccc2S1(=O)=O)c1ccc(OC(F)F)cc1 | / | / | 0 | 78* | /
O=c1cc(-c2ccccc2Cl)oc2c([N+](=O)[O-])c(O)cc(O)c12 | 28 | 65* | 0 | 6 | -7
CCCOC(=O)c1ccc(NC(=O)CSC2=Nc3ccccc3C3CC=NN23)cc1 (stereo not given) | -9 | -87 | 0 | 12 | -4
C[C@H](CO)N1C[C@H](C)[C@H](CN(C)Cc2ccc(C(F)(F)F)cc2)OCCCC[C@H](C)Oc2ccc(NC(=O)Nc3ccc4c(c3)OCO4)cc2C1=O | / | 69*[16.7 µM] | / | / | /
COc1cccc(/C=N/NC(=O)c2c(C)nc3ccc(Cl)cn23)c1O | -20 | -43 | 1 | 84* | -5
COc1ccc(Nc2cc(C)nc(NCc3ccccc3)n2)cc1 | 18 | 71* | 0 | 36 | -9
CCCCn1c(CN2CCN(C(=O)c3ccco3)CC2)nc2c1c(=O)n(C)c(=O)n2C | -4 | -109 | 7.9* | 4 | /
Cc1ccccc1Cc1c(C)nc2c(C(=O)N3CCN(Cc4ccc5c(c4)OCO5)CC3)cnn2c1C | -4 | 60* | 0 | 3 | -5
N=c1n(CCN2CCOCC2)c2ccccc2n1CC(O)COc1ccccc1 (stereo not given) | -26 | / | 0 | 32 | -4
CCNC(=O)C[C@@H]1CC[C@@H](NS(=O)(=O)c2ccc(C)cc2)[C@H](CO)O1 | / | 6[16.7 µM] | / | / | /
O=S(=O)(NCCc1csc(-c2cccnc2)n1)c1ccc(Cl)s1 | 29 | 122* | 0 | 9 | /
c1ccc2sc(SCSc3nc4ccccc4s3)nc2c1 | 8 | -24 | 0 | -9 | -5
OC1(c2cccc(C(F)(F)F)c2)CCN(c2ncnc3c2[nH]c2ccc(F)cc23)CC1 | 47* | / | 3.7* | -20 | -4
